Reference: PubChem BioAssay AID1159580 (chemical genetic matrix, 2015)
The campaign covered roughly 5,500 compounds. About 2,000 (36%) were called active. About 18% were inconclusive and are not listed. The list shows a part of the results. A number with no mark means an inactive call. Rule as the data show it: active = normalized growth mostly below about 0.91 (no sharp cut-off); inconclusive = no clear call, values can overlap the other calls; inactive = mostly above about 0.92.

Assay: chemical genetic growth profiling, strain panel (AID 1159580);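 also: tested at 20 µM; growth read once vehicle control cultures reached saturation at 30 °C; 1 = growth at the plate median or of vehicle wells; lower values mean less growth of the strain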
Conditions: S. cerevisiae deletion strains, growth OD
[1] = locus YHR030C, strain SLT2, hits give low values
[2] = locus YJL095W, strain BCK1, hits give low values

C[C@]12C=CC(=O)C=C1CCC1C2[C@@H](O)C[C@@]2(C)C1CC[C@]2(O)C(=O)COC(=O)CCC(=O)O (stereo not given in full)
normalized growth [1]: 0.969
normalized growth (locus YHR079C, strain IRE1, hits give low values): 0.968
normalized growth [2]: 1
normalized growth (locus YJR066W, strain TOR1, hits give low values): 0.931
normalized growth (locus YLR113W, strain HOG1, hits give low values): 1
normalized growth (locus YNL183C, strain NPR1, hits give low values): 0.931
normalized growth (locus YOR231W, strain MKK1, hits give low values): 0.979
normalized growth (locus YPL256C, strain CLN2, hits give low values): 0.963

CC(CC(O)C1OC1(C)C)[C@@H]1CCC2(C)C3=CCC4C(C)(C)C(=O)CCC4(C)C3CC[C@@]12C (stereo not given in full)
normalized growth (locus YAL021C, strain ccr4, hits give low values): 0.986
normalized growth (locus YAL026C, strain drs2, hits give low values): 0.997
normalized growth (locus YAL030W, strain snc1, hits give low values): 1
normalized growth (locus YBL061C, strain skt5, hits give low values): 1.02
normalized growth (locus YBR009C, strain hhf1, hits give low values): 0.979
normalized growth (locus YBR021W, strain FUR4, hits give low values): 0.993
normalized growth (locus YBR023C, strain chs3, hits give low values): 1.01
normalized growth (locus YBR171W, strain sec66, hits give low values): 0.999
normalized growth (locus YBR229C, strain ROT2, hits give low values): 1.03
normalized growth (locus YBR231C, strain swc5, hits give low values): 1.04
normalized growth (locus YBR279W, strain paf1, hits give low values): 0.999
normalized growth (locus YCL011C, strain gbp2, hits give low values): 1.01
normalized growth (locus YCL016C, strain dcc1, hits give low values): 0.994
normalized growth (locus YCL029C, strain bik1, hits give low values): 1.03
normalized growth (locus YCL061C, strain MRC1, hits give low values): 0.994
normalized growth (locus YCL069W, strain vba3, hits give low values): 0.995
normalized growth (locus YCR088W, strain abp1, hits give low values): 1.01
normalized growth (locus YDL005C, strain med2, hits give low values): 1.01
normalized growth (locus YDL035C, strain GPR1, hits give low values): 0.952
normalized growth (locus YDL040C, strain nat1, hits give low values): 1
normalized growth (locus YDL074C, strain BRE1, hits give low values): 1.02
normalized growth (locus YDL101C, strain DUN1, hits give low values): 1.04
normalized growth (locus YDL134C, strain PPH21, hits give low values): 1.03
normalized growth (locus YDL185W, strain tfp1, hits give low values): 1.03
normalized growth (locus YDL192W, strain arf1, hits give low values): 1.03
normalized growth (locus YDR001C, strain nth1, hits give low values): 0.984
normalized growth (locus YDR069C, strain doa4, hits give low values): 1
normalized growth (locus YDR101C, strain arx1, hits give low values): 1.02
normalized growth (locus YDR137W, strain rgp1, hits give low values): 0.831 (active)
normalized growth (locus YDR159W, strain sac3, hits give low values): 1.01
normalized growth (locus YDR162C, strain NBP2, hits give low values): 1.04
normalized growth (locus YDR195W, strain ref2): 0.971
normalized growth (locus YDR297W, strain sur2, hits give low values): 1
normalized growth (locus YDR318W, strain mcm21, hits give low values): 1.04
normalized growth (locus YDR334W, strain swr1, hits give low values): 0.997
normalized growth (locus YDR335W, strain msn5, hits give low values): 0.993
normalized growth (locus YDR388W, hits give low values): 1.03
normalized growth (locus YDR392W, strain spt3, hits give low values): 1.02
normalized growth (locus YDR502C, strain sam2, hits give low values): 1.03
normalized growth (locus YEL003W, strain gim4, hits give low values): 1.01
normalized growth (locus YEL037C, strain rad23, hits give low values): 1
normalized growth (locus YEL061C, strain CIN8 (second series), hits give low values): 1
normalized growth (locus YER015W, strain faa2, hits give low values): 1
normalized growth (locus YER016W, strain bim1, hits give low values): 1
normalized growth (locus YER110C, hits give low values): 1.03
normalized growth (locus YER111C, strain swi4, hits give low values): 1.02
normalized growth (locus YER155C, strain BEM2 (second series), hits give low values): 1.04
normalized growth (locus YER155C, strain BEM2, hits give low values): 1.04
normalized growth (locus YER167W, strain BCK2, hits give low values): 1.05
normalized growth (locus YFR010W, strain ubp6, hits give low values): 0.997
normalized growth (locus YGL078C, strain dbp3, hits give low values): 1.01
normalized growth (locus YGL086W, strain mad1, hits give low values): 1.05
normalized growth (locus YGL167C, strain pmr1, hits give low values): 0.999
normalized growth (locus YGL173C, strain kem1, hits give low values): 1
normalized growth (locus YGL227W, strain vid30, hits give low values): 0.998
normalized growth (locus YGL240W, strain doc1, hits give low values): 1.02
normalized growth (locus YGL248W, strain PDE1, hits give low values): 1.03
normalized growth (locus YGL253W, strain hxk2, hits give low values): 0.994
normalized growth (locus YGR135W, strain pre9, hits give low values): 1.04
normalized growth (locus YGR229C, strain SMI1, hits give low values): 1.08
normalized growth (locus YGR252W, strain gcn5, hits give low values): 1.17
normalized growth (locus YHR013C, strain ard1, hits give low values): 1.03
normalized growth (locus YHR027C, strain rpn1, hits give low values): 1
normalized growth [1]: 1.03
normalized growth (locus YHR079C, strain IRE1 (second series), hits give low values): 1.03
normalized growth (locus YHR094C, strain hxt1, hits give low values): 1.04
normalized growth (locus YHR129C, strain ARP1, hits give low values): 1.04
normalized growth (locus YHR142W, strain chs7, hits give low values): 1
normalized growth (locus YHR200W, strain rpn10, hits give low values): 1.03
normalized growth (locus YIL066C, strain RNR3, hits give low values): 1.01
normalized growth (locus YIL073C, strain SPO22, hits give low values): 1.1
normalized growth (locus YIL125W, strain kgd1, hits give low values): 1.03
normalized growth (locus YIR030C, strain dcg1, hits give low values): 1.03
normalized growth (locus YJL092W, strain hpr5, hits give low values): 1
normalized growth (locus YJL095W, strain BCK1 (second series), hits give low values): 1
normalized growth [2]: 1.05
normalized growth (locus YJL115W, strain asf1, hits give low values): 0.992
normalized growth (locus YJL129C, strain trk1, hits give low values): 0.993
normalized growth (locus YJL134W, strain LCB3, hits give low values): 1.04
normalized growth (locus YJL154C, strain vps35, hits give low values): 1
normalized growth (locus YJL164C, strain tpk1, hits give low values): 0.966
normalized growth (locus YJL166W, strain qcr8, hits give low values): 0.988
normalized growth (locus YJL168C, strain set2, hits give low values): 1.04
normalized growth (locus YJL187C, strain SWE1 (second series), hits give low values): 1.03
normalized growth (locus YJL187C, strain SWE1, hits give low values): 0.995
normalized growth (locus YKL068W, hits give low values): 1.01
normalized growth (locus YKL160W, strain elf1, hits give low values): 0.993
normalized growth (locus YKR001C, strain vps1, hits give low values): 1.07
normalized growth (locus YKR026C, strain gcn3, hits give low values): 1.01
normalized growth (locus YKR091W, strain srl3, hits give low values): 0.996
normalized growth (locus YLL001W, strain dnm1, hits give low values): 0.949
normalized growth (locus YLL026W, hits give low values): 0.998
normalized growth (locus YLL041C, strain sdh2, hits give low values): 0.998
normalized growth (locus YLR027C, strain aat2, hits give low values): 0.993
normalized growth (locus YLR039C, strain RIC1, hits give low values): 1.09
normalized growth (locus YLR058C, strain SHM2, hits give low values): 1.04
normalized growth (locus YLR102C, strain apc9, hits give low values): 1.04
normalized growth (locus YLR221C, strain rsa3, hits give low values): 1.03
normalized growth (locus YLR258W, strain gsy2, hits give low values): 1.01
normalized growth (locus YLR262C, strain YPT6 (second series), hits give low values): 0.768 (active)
normalized growth (locus YLR262C, strain YPT6, hits give low values): 1.02
normalized growth (locus YLR268W, strain sec22, hits give low values): 1.04
normalized growth (locus YLR320W, strain mms22, hits give low values): 1.03
normalized growth (locus YLR330W, strain CHS5, hits give low values): 1.04
normalized growth (locus YLR342W, strain FKS1, hits give low values): 1.02
normalized growth (locus YLR357W, strain rsc2, hits give low values): 1.02
normalized growth (locus YLR370C, strain arc18, hits give low values): 1.01
normalized growth (locus YLR371W, strain rom2, hits give low values): 1.04
normalized growth (locus YLR384C, strain iki3, hits give low values): 1
normalized growth (locus YLR418C, strain cdc73, hits give low values): 1.09
normalized growth (locus YML016C, strain PPZ1, hits give low values): 1.05
normalized growth (locus YML032C, strain rad52, hits give low values): 1.04
normalized growth (locus YML120C, strain ndi1, hits give low values): 0.995
normalized growth (locus YML124C, strain tub3, hits give low values): 1.03
normalized growth (locus YMR058W, strain fet3, hits give low values): 1.01
normalized growth (locus YMR078C, strain ctf18, hits give low values): 1.05
normalized growth (locus YMR125W, strain sto1, hits give low values): 1
normalized growth (locus YMR129W, hits give low values): 1
normalized growth (locus YMR205C, strain PFK2, hits give low values): 0.943
normalized growth (locus YMR223W, strain ubp8, hits give low values): 1.03
normalized growth (locus YMR231W, strain pep5, hits give low values): 0.98
normalized growth (locus YMR307W, strain GAS1, hits give low values): 1.07
normalized growth (locus YNL067W, strain RPL9B, hits give low values): 1.03
normalized growth (locus YNL071W, strain lat1, hits give low values): 0.996
normalized growth (locus YNL153C, strain GIM3, hits give low values): 1.01
normalized growth (locus YNL209W, strain ssb2, hits give low values): 1
normalized growth (locus YNL233W, strain BNI4, hits give low values): 1.03
normalized growth (locus YNL248C, strain rpa49, hits give low values): 0.959
normalized growth (locus YNL250W, strain rad50, hits give low values): 1.04
normalized growth (locus YNL271C, strain bni1, hits give low values): 1.03
normalized growth (locus YNL298W, strain CLA4, hits give low values): 1.02
normalized growth (locus YNL307C, strain MCK1, hits give low values): 1.03
normalized growth (locus YNL322C, strain KRE1 (second series), hits give low values): 0.989
normalized growth (locus YNR049C, strain mso1, hits give low values): 0.995
normalized growth (locus YNR052C, strain pop2, hits give low values): 1.04
normalized growth (locus YOL006C, strain TOP1, hits give low values): 1.09
normalized growth (locus YOL012C, strain htz1): 1.47
normalized growth (locus YOL147C, strain pex11, hits give low values): 1.05
normalized growth (locus YOR001W, strain rrp6, hits give low values): 0.983
normalized growth (locus YOR061W, strain CKA2, hits give low values): 1.03
normalized growth (locus YOR069W, strain VPS5, hits give low values): 1.03
normalized growth (locus YOR070C, strain gyp1, hits give low values): 1.02
normalized growth (locus YOR080W, strain dia2, hits give low values): 1.01
normalized growth (locus YOR083W, strain WHI5, hits give low values): 0.994
normalized growth (locus YOR106W, strain vam3, hits give low values): 0.982
normalized growth (locus YOR136W, strain idh2, hits give low values): 1.03
normalized growth (locus YOR144C, strain elg1, hits give low values): 1.04
normalized growth (locus YOR184W, strain ser1, hits give low values): 0.955
normalized growth (locus YOR265W, strain rbl2, hits give low values): 0.999
normalized growth (locus YOR270C, strain vph1, hits give low values): 0.877
normalized growth (locus YOR290C, strain snf2, hits give low values): 0.946
normalized growth (locus YOR316C, strain cot1, hits give low values): 1.02
normalized growth (locus YPL051W, strain arl3, hits give low values): 1.03
normalized growth (locus YPL078C, strain atp4, hits give low values): 0.966
normalized growth (locus YPL106C, strain sse1, hits give low values): 1.1
normalized growth (locus YPL240C, strain hsp82, hits give low values): 1.01
normalized growth (locus YPL241C, strain CIN2, hits give low values): 1.05
normalized growth (locus YPR119W, strain clb2, hits give low values): 1.04
normalized growth (locus YPR141C, strain kar3, hits give low values): 1.05
normalized growth (locus YPR163C, strain tif3, hits give low values): 1.04
normalized growth (locus YPR167C, strain met16, hits give low values): 1.03
normalized growth (strain wtn01, hits give low values): 1.02
